Here are results for 74 compounds from PubChem BioAssay AID743397 (Broad Institute, 2014).

What is called inhibition is the relative decrease from the control value, in per cent.

Out of some 340,000 compounds screened, about 330 (0.097%) were called active. For the sample, actives were picked, then their nearest neighbours and some compounds at random. Values without a mark were called inactive.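 Rule for the calls: active = mean replicate inhibition of at least 30% and at least 1% of replicates passing that level; inconclusive = only one of the two criteria is met; inactive = neither criterion is met.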

This assay has as its system Voltage-dependent L-type calcium channel subunit alpha-1D (CaV1.3) ICDI/IQ interaction. As to the kind of experiment: Primary screen for inhibitors of IQ motif and Ca2+-dependent inactivation inhibitor domain binding in CACNA1D, Förster resonance energy transfer in living cells, single-concentration test (AID 743397).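 Note: 0% = median of the neutral control wells.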 As to conditions: HEK cells, CFP/YFP FRET ICDI-IQ, plate reader, 10 min; at 12.3 µM; active compounds read high; percent FRET-ratio fall versus neutral wells.
`C#CCN([C@@H](C)C(=O)OCC)S(=O)(=O)c1ccc(Br)cc1F`: the inhibition was -4.44%.

For the compound `COC(=O)C1=C(C)N(Cc2cccc(C(F)(F)F)c2)C(=NCc2cccc(C(F)(F)F)c2)NC1c1ccccc1C(F)(F)F` (centres undefined), the inhibition is -2%. As to `COc1ccc(SSc2ccc(OC)cc2C(=O)O)c(C(=O)O)c1`, the inhibition is -2.9%.

In the case of `O=C(N[C@H](Cc1ccccc1)C(=O)N1CCCN(Cc2cccs2)CC1)[C@H]1O[C@@H](n2ccc(=O)[nH]c2=O)[C@H](O)[C@@H]1O`, the inhibition was -3.41%.

Regarding `C[C@H](O)[C@@H]1C(=O)N2CCc3c([nH]c4c(-c5ccc6c(c5)OCO6)cccc34)[C@@H]2C[C@@H]1N(C)C(=O)c1ccco1`, the inhibition was -4.05%. `COC(=O)C1=C(C)N(Cc2ccccc2C(F)(F)F)C(=NCc2ccc(OC)cc2)NC1c1cccc(C(F)(F)F)c1` (centres undefined): the inhibition was -9.27%. As to `COc1ccc(CCn2c(=N)c(C(=O)NCC3CCCO3)cc3c(=O)n4cccc(C)c4nc32)cc1OC` (centres undefined), the inhibition is -7.32%. Regarding `Nc1[nH]c(C(=O)c2ccc(Br)cc2)c(-c2ccc3c(c2)OCO3)c1C(=O)NCCc1c[nH]c2ccccc12`, the inhibition was -16.2%. `COc1cncc(-c2cnc3sc(NCCc4ccccn4)nn23)c1`: the inhibition is -4.67%. In the case of `COCCNC(=S)N(C)[C@H]1C[C@H]2c3[nH]c4ccccc4c3CCN2C[C@H]1[C@H](C)O` it was -5.06%; in that of `COC(=O)Cc1nnn2c1[C@H](C)[C@H](c1ccccc1Br)OCC2`, -6.7%; in that of `O=C(NNC(=O)c1ccc(Cl)nc1)c1ccc(Br)cc1`, -6.15%. Consider `COc1ccc(-c2ccccc2C2Cc3nnccc3CN2C(=O)Nc2ccccc2)cc1` (centres undefined), for which the inhibition was -4.58%.

Regarding `C[C@@H]1ON(C)[C@H]2C[C@H]3c4cc(N5CCOCC5)ccc4CCN3C[C@@H]12`, the inhibition is -4.48%. In the case of `CCc1cccc(OC2OC(CO)C(O)C(O)C2NC(C)=O)c1` (centres undefined) it was 107% (active); in that of `CCCCCc1c(-c2ccc(OC)c(OC)c2)ncn1CCc1ccccc1OC`, -11%.

Consider `CC(C)(C)C(c1nc2ccccc2[nH]1)n1c(Cc2csc3ccccc23)nc2ccccc21` (centres undefined), for which the inhibition was -10%. For `CC(=O)N1C[C@@H](CO)[C@@H](N(C)C(=O)C(C)(C)C)C[C@H]1c1ccccc1Br`, the inhibition was -3.95%. On to `CCOC(=O)c1oc2c(CN3CCN(C)CC3)c(O)ccc2c(=O)c1-c1ccc(Br)cc1`, for which the inhibition is -4.95%. Consider `C=CCN=C1NC(c2cccc(C(F)(F)F)c2)C(C(=O)OC)=C(C)N1C` (centres undefined), for which the inhibition is -4.33%. In the case of `N#Cc1ccc(OCCCN2CCC(C(O)(c3ccccc3)c3ccccc3)CC2)c(F)c1`, the inhibition is -9.35%. Turning to `COc1cccc(CC(=O)N2CCN(C(=O)C(=O)c3cccc(C(F)(F)F)c3)CC2)c1`, the inhibition was -9.3%. Regarding `CC(C)C[C@H](NC(=O)CC1CCCC1)C(=O)N1CCC[C@H]1C(=O)NCc1ccccc1`, the inhibition was -8.63%. Consider `COC(=O)[C@]12C[C@H](CC(=O)NCc3ccc(C)o3)C(=O)N(CCC3=CCCCC3)C1=C[C@H](C(C)(C)C)O[C@@H]2C`, for which the inhibition was -11.3%. The figure for `COC(=O)[C@@]12C[C@@H](CC(=O)NCCCCc3ccccc3)C(=O)N(CCc3ccc(OC)c(OC)c3)C1=CCC(C)(C)C2` is -8.1%; for `COC(=O)[C@H](CC(C)C)NS(=O)(=O)c1c(F)cccc1F` it is -4.96%; for `COc1ccc(C2CC(c3cccs3)=NN2C(=O)CSc2nncs2)cc1OC` (centres undefined) it is -3.4%. As for `Cc1nc(NC(=O)C(C)(C)C)sc1[N+](=O)[O-]`, the inhibition is -3.6%. The figure for `COc1ccc(C2CC(c3cccs3)=NN2C(=O)CSc2nnc(N)s2)cc1OC` (centres undefined) is -6.31%. As for `Cc1cc(NC(C)C)n2c(nc3ccccc32)c1C#N`, the inhibition is -0.654%. Regarding `Cc1ccc2nc(-c3ccc(CN4CCC(n5cc(-c6ccccc6)[nH]c5=O)CC4)cc3)c(-c3ccccc3)nc2c1`, the inhibition is -15.6%. Turning to `CC(C)[C@@H](C)/C=C/[C@@H](C)[C@H]1CC[C@@H]2[C@]1(C)CCC1[C@]23C=C[C@]2(C[C@@H](O)CC[C@]12C)N(c1ccc([N+](=O)[O-])cn1)O3` (some centres undefined), the inhibition is -8.61%. In the case of `C[C@@H]1CN([C@H](C)CO)C(=O)CCCn2cc(nn2)CO[C@H]1CN(C)C(=O)Nc1ccc(N2CCCCC2)cc1`, the inhibition was -8.15%.

Take `CN1CCCc2nc(-c3ccccc3)ccc21`: the inhibition is -4.26%. Consider `CCN(CC)CCOCCOc1ccc(Cl)c2ccccc12`, for which the inhibition is -5.65%. Regarding `N#Cc1cccc(Nc2c3c(nc4ccccc24)CCCC3)c1`, the inhibition is -2.56%. `CN1C(=O)C(Br)(Br)CC1c1cccnc1` (centres undefined): the inhibition was -4.22%.

For the compound `CCCCNc1cccc2c1S(=O)(=O)N[C@@H](C)CO2`, the inhibition is -5.83%. Turning to `CCCCN(CCCC)CC(O)Cn1c2ccccc2c(=O)c2ccccc21` (centres undefined), the inhibition is 107% (active). For the compound `COc1ccc(C2C(C#N)=C(N)N(c3ncn[nH]3)C3=C2C(=O)CCC3)cc1` (centres undefined), the inhibition is -4.27%. For `COC(=O)[C@]1(Cc2ccccc2)NC=C(C(=O)c2ccccc2)[C@@H]1c1cccc(OC)c1`, the inhibition was -4.9%. As for `C=CCN=C1NC(c2ccccc2)C(C(=O)OC)=C(C)N1Cc1ccc(C(F)(F)F)cc1` (centres undefined), the inhibition was -6.18%.

On to `Cc1ccc(O)c(NC(=S)NC(=O)COc2ccc(Br)cc2)c1`, for which the inhibition is 40.4% (active). Consider `COC(=O)[C@@]12C[C@@H](CC(=O)NCCCCc3ccccc3)C(=O)N(Cc3ccccc3)C1=CCC(C)(C)C2`, for which the inhibition was -17%. For the compound `O=C(C(=O)N1CCC(CNS(=O)(=O)Cc2ccccc2)CC1)c1cc2ccccc2o1`, the inhibition is -8.57%.

For `Cc1noc(C)c1NC(=O)Nc1ccc2c(c1)C(=O)N([C@H](C)CO)C[C@H](C)[C@H](CN(C)Cc1ccncc1)OCCCC[C@@H](C)O2`, the inhibition was -5.78%.

Consider `Cc1nc2ccccc2c2oc(C(=O)NCCCN3CCC(C)CC3)cc12`, for which the inhibition is 61.5% (active). Consider `C=CC1=CCN(S(=O)(=O)C(C)(C)C)[C@@H]1CCO`, for which the inhibition is -4.63%.

Consider `Cc1cccc(/C(N)=N/OC(=O)c2ccccc2Cl)c1`, for which the inhibition is 1.19%. Turning to `Cc1cc(OC(=O)NCCc2ccc(F)cc2)ccc1F`, the inhibition is -6.4%. As to `COC(=O)[C@]12C[C@H](CC(=O)NCCC(C)C)C(=O)N(CCc3ccc(OC)c(OC)c3)C1=C[C@H](C(C)(C)C)O[C@@H]2C`, the inhibition was -8.8%. On to `CCCCC[C@H](C)N1C[C@@H](COCc2ccccc2)Oc2cc(N3CC[C@@H](N(C)C)C3)ccc2S1(=O)=O`, for which the inhibition was -7.78%. `Cc1cc2c(nc1C)CCCN2C`: the inhibition is -4.25%. For `Cc1ccccc1C(=O)N[C@H](C(=O)N1CCC[C@H]1C(=O)NCc1ccccc1)C(C)C`, the inhibition was -3.3%.

In the case of `NC(=O)c1ncn([C@@H]2O[C@H](C(=O)O)[C@@H](O)[C@H]2O)n1`, the inhibition is -4.52%. In the case of `COC(=O)Cc1nnn2c1[C@H](C)[C@@H](OC)c1cc(Br)ccc1-2` it was -5.26%; in that of `COc1ccc(C2=CN(Cc3ccccc3)C(c3ccc(OC)cc3)CC2=O)cc1` (centres undefined), -3.32%. With `COCCCNC(=O)C[C@H]1C[C@@]2(C(=O)OC)C(=C[C@H](C(C)(C)C)O[C@@H]2C)N(Cc2ccc3c(c2)OCO3)C1=O`, the inhibition is -3.83%. Take `CCOC(=O)C1=C(C(=O)OCC)C2N(Cc3ccc(C#N)cc3)c3ccccc3[C@@]23C[C@@H](C(=O)OC)N(S(=O)(=O)c2ccc(F)cc2)C3=N1` (some centres undefined): the inhibition was -8.5%. For `Cc1ccc(NC(=O)N2c3ccccc3SC2c2ccco2)c(C)c1` (centres undefined), the inhibition was -10.9%.

Regarding `COC(=O)[C@@]12C[C@@H](CC(=O)N3CCC(c4ccccc4)CC3)C(=O)N(Cc3ccccc3)C1=CCC(C)(C)C2`, the inhibition was -9.64%. In the case of `CCOCCn1c(-c2ccccc2)nc2ccccc21`, the inhibition was -20.2%. `O=C(NCc1ccccc1)[C@@H]1CCCN1C(=O)[C@@H](NS(=O)(=O)c1ccc(F)cc1F)C1CCCCC1`: the inhibition was -2.67%. For the compound `CCOC(=O)c1ccc(-c2ccc3ncnc(N(C)Cc4sccc4C)c3c2)o1`, the inhibition is -9.32%.

For `COCc1[nH]nc2c1C(c1ccccc1)N(c1ccccc1)C2=O` (centres undefined), the inhibition is -4.04%. As for `CC1(C)OC(=O)C2=C(CC(CCc3ccccc3)OC2c2ccc(Cl)cc2)O1` (centres undefined), the inhibition was -9.52%. In the case of `CCCCOCCCNC(=O)C[C@@H]1C[C@@]2(C(=O)OC)CCCCC=C2N(CCC2=CCCCC2)C1=O`, the inhibition is -3.67%. On to `CC1CCCN(c2cccc3c2S(=O)(=O)N(Cc2ccc(F)cc2)[C@@H](C)[C@H](c2ccccc2)O3)C1` (some centres undefined), for which the inhibition was -4.9%.

Regarding `CCc1c(-c2ccccc2OC)ncn1CCc1ccccc1OC`, the inhibition was -9.61%. `O=C1Nc2ccccc2C1=NN=Cc1ccco1`: the inhibition was -4.56%. The figure for `CCN1C(=O)N[C@@H]2C[C@H](C(=O)N3CCCC3)[C@H](C)[C@H](c3ccccc3)C[C@@H]21` is -3.87%.

For the compound `COc1ccccc1Cc1c(-c2ccc(F)cc2)nc2ccc(C)cn12`, the inhibition was -8.77%. For `Oc1cccc2cc(-c3ccncc3)cnc12`, the inhibition is -5%. Take `Cc1ccc(C)c(CN2CCC(CNC(=O)C3CCCN(c4ncnc5c4nc4n5CCCCC4)C3)CC2)c1` (centres undefined): the inhibition is -13.7%.
